Only some compounds are listed: those with a hit (about 0.84% of all), similar ones and a draw of the others.
SRC3 TRFRET art: TR-FRET detection interference compounds, artefact control for PPARgamma SRC-3 recruitment agonists, biochemical, TR-FRET ratio | TR-FRET artefact counter-screen, PPARgamma/SRC-3 format; active compounds read high | TR-FRET ratio at 8 µM | 99,000 tested, 0.39% active
TR-FRET SRC-2 ct: TR-FRET signal artefacts, primary screen, artefact control for PPARgamma SRC-2 agonist project, biochemical; TR-FRET artefact counter-screen; active compounds read high; TR-FRET ratio at 8 µM; 200,000 tested, 0.4% active; AID 1049, 2008
PPARg SRC2 recr: agonists of PPARg-SRC-2 recruitment, primary screen, biochemical, HTS; 200,000 tested, 0.34% active; PPARgamma LBD-SRC-2 recruitment; AID 1032, 2008; Peroxisome proliferator-activated receptor gamma (Homo sapiens), P37231; activation, % at 8 µM; in the data active means activation above about 22%;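 further: 0% = vehicle and 100% = reference agonist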
Target sequence (P37231 whole entry, looked up, the tested form may be a part): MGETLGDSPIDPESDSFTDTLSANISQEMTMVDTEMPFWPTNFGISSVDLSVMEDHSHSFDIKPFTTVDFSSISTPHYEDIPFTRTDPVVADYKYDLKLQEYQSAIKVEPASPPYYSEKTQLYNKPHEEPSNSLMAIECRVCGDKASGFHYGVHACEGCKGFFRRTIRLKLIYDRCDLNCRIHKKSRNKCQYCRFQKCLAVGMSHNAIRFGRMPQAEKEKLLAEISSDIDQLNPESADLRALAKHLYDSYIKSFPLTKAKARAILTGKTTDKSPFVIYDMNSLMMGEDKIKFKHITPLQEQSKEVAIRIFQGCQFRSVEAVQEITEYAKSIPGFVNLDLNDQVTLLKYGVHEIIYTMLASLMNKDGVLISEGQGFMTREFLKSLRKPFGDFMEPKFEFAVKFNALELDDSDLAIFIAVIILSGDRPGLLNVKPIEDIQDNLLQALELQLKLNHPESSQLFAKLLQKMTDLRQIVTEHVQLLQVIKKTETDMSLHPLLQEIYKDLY
PPARg SRC-1 ag: PPARgamma agonists recruiting SRC-1 coactivator, primary screen, biochemical. activation, % at 8 µM. 200,000 tested, 0.41% active. AID 631, 2007. Peroxisome proliferator-activated receptor gamma (Homo sapiens), P37231. PPARgamma-SRC-1 coactivator recruitment biochemical assay; in the data active means activation above about 19%;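 further: 0% = DMSO and 100% = reference agonist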
SRC1 TRFRET art: TR-FRET detection interference compounds, primary screen, artefact control for PPARgamma SRC-1 recruitment agonists, biochemical, TR-FRET emission ratio; TR-FRET detection artefact counter-screen; active compounds read high; TR-FRET ratio at 8 µM; 99,000 tested, 0.34% active; AID 1051, 2008; in the data active means TR-FRET ratio above about 2300
PPARg SRC3 recr: PPARgamma agonists recruiting SRC-3 coactivator, primary screen, biochemical; AID 731, 2007; activation, % at 8 µM; 200,000 tested, 0.26% active; Peroxisome proliferator-activated receptor gamma (Homo sapiens), P37231; biochemical PPARgamma/SRC-3 coactivator recruitment assay; in the data active means activation above about 23%;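 further: 0% = DMSO and 100% = reference agonist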
* marks the source's active call; other numbers are inactive results; . = not tested or not shown. Unless noted, no stated cut-off is given here; in the data, active means TR-FRET ratio above about 2000; inactive means the rest.

SMILES	SRC3 TRFRET art	TR-FRET SRC-2 ct	PPARg SRC2 recr	PPARg SRC-1 ag	SRC1 TRFRET art	PPARg SRC3 recr
C=CCn1c(=O)c2ccccc2n2c(SCC(=O)c3ccccc3)nnc12	.	1556	1	8	.	27*
CCOC(=O)COc1ccc(/C=C2\NC(=S)N(CC)C2=O)cc1	1401	3635*	94*	-6	1582	0
O=[N+]([O-])c1ccc(N/N=C/c2c[nH]c3ccccc23)cc1	.	1738	12	-1	.	6
Cc1nn(-c2ccccn2)c2c1-c1nc(N3CCOCC3)ncc1CC2	.	1572	1	22*	.	-6
O=C(Cc1cccs1)Nc1ccc(-c2nnc(-c3ccccc3)o2)cc1	.	1692	11	21*	.	3
CCOC(=O)c1sc(=NC(=O)COc2ccc(Cl)cc2)n(C)c1C	1434	1448	5	-3	1669	3
O=C(N/N=C/C=C\c1ccccc1[N+](=O)[O-])c1ccco1	1595	1978*	3	14	1928	6
CCn1c(-c2ccccc2)c(C(=O)CC#N)c2ccccc21	1686	1566	2	2	1574	-3
COc1cc(OC)cc(-c2nnc(SCC(=O)N(Cc3ccccc3)C(C)(C)C)o2)c1	.	1712	23*	17	.	5
O=C(CSc1nc2ccccc2c(=O)n1-c1ccc(F)cc1)Nc1cc(S(=O)(=O)N2CCOCC2)ccc1Cl	2000	2011*	4	-1	2193	4
COc1ccc(-c2cnnc(N/N=C/C(C)=C/c3ccccc3)n2)cc1	1830	1638	7	1	2015	2
COC(=O)CCC(=O)c1oc2ccc(Br)cc2c1N	.	1390	24*	-1	.	5
CCN(CC)S(=O)(=O)c1cccc(NC(=O)COC(=O)c2n[nH]c(=O)c3ccccc23)c1	1541	1961	8	22*	1936	6
Fc1ccc(Nc2ccc3ccccc3n2)c(F)c1	1464	1664	12	3	1805	11
Cc1cc2nnc(SCC(=O)Nc3cc(S(=O)(=O)N4CCOCC4)ccc3Cl)n2c2ccccc12	2297*	1718	5	4	1864	3
CC(C)c1ccc(OCC(=O)NC(=S)Nc2ccc3c4c(cccc24)CC3)cc1	.	1873	7	22*	.	6
COc1ccc(C2CC(c3ccccc3)=NN2C(=O)COC(=O)c2cc(S(=O)(=O)N3CCOCC3)ccc2F)cc1 (stereo not drawn)	2106*	2124*	5	16	2247	4
C=COC(=O)CSc1nc(-c2cccs2)ccc1C#N	.	2052*	19	17	.	9
COc1ccc(CCN(C)S(=O)(=O)c2ccc(Cl)nc2)cc1OC	1616	1975*	0	7	1881	3
CCOc1cc(CNc2ccc(N3CCN(C(C)=O)CC3)cc2)cc(Br)c1OC	1823	1693	22*	9	2072	10
COc1ccc(-c2cc(=O)c3c(OC)c(OC)c(OC)c(OC)c3o2)cc1OC	1488	1392	-3	5	2007	9
COC(=O)Nc1ccc(S(=O)(=O)N2CCCC(C(=O)NC3CCS(=O)(=O)C3)C2)cc1 (stereo not drawn)	1765	1522	4	0	1883	3
CCn1c(CNC(=O)c2ccccc2F)nnc1SCc1nc2ccccc2c(=O)[nH]1	1518	1460	-1	-2	1734	-1
Cc1ccc(OCCn2cc(/C=C3\C(=O)NN(c4ccccc4)C3=O)c3ccccc32)cc1	1493	1700	1	-2	1900	-4
CCc1nc(SCc2ccc(F)cc2)[nH]c(=O)c1C#N	.	2794*	57*	-2	.	0
SMILES	SRC3 TRFRET art	TR-FRET SRC-2 ct	PPARg SRC2 recr	PPARg SRC-1 ag	SRC1 TRFRET art	PPARg SRC3 recr
Cc1csc(NC(=O)CSc2nnc(NC(=O)C3CC(=O)N(c4ccccc4)C3)s2)n1 (stereo not drawn)	1413	1627	15	2	2325*	6
CCN(CC)S(=O)(=O)c1ccc(C)c(NC(=O)COC(=O)[C@@H]2CCCN2C(=O)c2cccs2)c1	1504	1707	2	13	1819	4
CCOC(=O)C1C(=O)C=C(c2ccc([N+](=O)[O-])cc2)CC1c1ccccc1 (stereo not drawn)	.	1385	1	2	.	3
C#CCNC(=O)C(C)c1ncc(C(F)(F)F)cc1Cl (stereo not drawn)	1408	1349	4	11	1738	4
Cc1cc(C)cc(N2C(=O)CSC2c2cccs2)c1 (stereo not drawn)	1827	1989*	11	7	1726	0
O=C(NCc1ccco1)c1c2c(nc3ccccc13)CCC2	1542	1431	2	6	1760	-4
CCOc1cc(CNc2ccc(N3CCCCC3)cc2)cc(Br)c1OCC(=O)NC(C)(C)C	1695	1719	5	0	2032	4
Cc1ccc2nsnc2c1NS(=O)(=O)c1c(C)ccc2nsnc12	.	1392	-3	4	.	12
CN(C)S(=O)(=O)c1cccc(NC(=O)COC(=O)c2cc(-c3cccc(Br)c3)nc3ccccc23)c1	3725*	2575*	8	4	2585*	26*
COc1ccccc1-n1c(SCC(=O)NC(C)(C)C)nc(O)cc1=O	.	1559	6	6	.	4
O=C(COC(=O)c1sc2ccccc2c1Cl)Nc1ncc(Cl)cc1Cl	1668	2187*	34*	7	2015	-3
Cc1nnc(NC(=O)c2nn(CC(C)C)c(=O)c3ccccc23)s1	1608	1528	-5	4	2336*	0
CCN(CC)S(=O)(=O)c1ccc(/C=C/C(=O)OCC(=O)N(C)C)cc1	1507	1456	0	-4	1796	-4
COc1cc2cccc(OC)c(=O)c2c(O)c1OC	1498	1681	3	6	1983	-2
COc1ccc(NC(=O)N/C=C/c2ccccc2)cc1	1410	1669	10	-2	1781	-3
CC1CCCC/C1=N\NS(=O)(=O)c1ccc(Br)cc1 (stereo not drawn)	.	1671	-3	5	.	-2
Cc1cccn2c(=O)c3cc(C(=O)NCC4CCCO4)c(=N)n(Cc4cccnc4)c3nc12 (stereo not drawn)	1472	1761	4	17	2542*	2
O=C(Oc1ccc(Cl)c2cccnc12)N1CCCCC1	1816	1472	3	2	1483	-3
N#CC1=C(N)SC(N)=C(C#N)C1c1ccoc1	.	2095*	31*	21*	.	28*
COC(=O)c1ccc(OC(=O)CCN2c3ccccc3Sc3ccccc32)cc1	2754*	2002*	16	11	1971	6

Screening data from PubChem.
